Experimental data: PubChem BioAssay (EPA / NIEHS)
Several values for one entry are separate records, joined by “and”; a condition that tells them apart may be missing. Identical values can stand only once. Results filed as inconclusive are left out. Where a structure was tested more than once in an assay, its records may differ in their call. Activity calls are given as the source filed them. How the source made its calls, unless noted: active means hit-call score of the fitted dose curve at least 0.9, where 1 is the maximum; inconclusive means response in the unintended direction; inactive means score below 0.9.

Experiments:
[1] = read-out: sulfotransferase 2A1 (SULT2A1), SULT2A1 (gene 6822); assay: LTEA_HepaRG_SULT2A1: Life Technologies and Expression Analysis (LTEA) Assay for sulfotransferase 2A1 (SULT2A1) using HepaRG (AID 2283531; active means hit-call score of the fitted dose curve at least 0.9, where 1 is the maximum; inactive means score below 0.9); details: mRNA level, 48 h; actives raise or lower the signal
Procedure, shortened: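 Gene-expression endpoint in a human liver cell line: SULT2A1 mRNA change after 48 h chemical treatment, curves fitted in both directions relative to 0.5% DMSO vehicle. Concentrations spanned eight half-log steps from 100 uM.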

[2] = read-out: Transforming Growth Factor (TGFA), TGFA (gene 7039); assay: LTEA_HepaRG_TGFA: Life Technologies and Expression Analysis (LTEA) Assay for Transforming Growth Factor (TGFA) using HepaRG (AID 2283532; active means hit-call score of the fitted dose curve at least 0.9, where 1 is the maximum; inactive means score below 0.9); details: mRNA level, 48 h; actives raise or lower the signal
Procedure, shortened: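 HepaRG (human liver line), 48 h exposure, 8 conc. half-log down from 100 uM, 0.5% DMSO vehicle, duplicates; serum-free induction medium. TGFA mRNA by TaqMan qRT-PCR, ACTB/GAPDH/POLR2A normalization; gain/loss fit vs DMSO.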

[3] = read-out: Transforming Growth Factor (TGFB1), TGFB1 (gene 7040); assay: LTEA_HepaRG_TGFB1: Life Technologies and Expression Analysis (LTEA) Assay for Transforming Growth Factor (TGFB1) Transporter using HepaRG (AID 2283533; active means hit-call score of the fitted dose curve at least 0.9, where 1 is the maximum; inactive means score below 0.9); details: mRNA level, 48 h; actives raise or lower the signal
Procedure, shortened: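 Eight-point concentration-response (max 100 uM, half-log) in HepaRG under serum-free induction conditions, 48 h. TGFB1 mRNA by qRT-PCR, housekeeping-normalized.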

TIMP1, TIMP1 (gene 7076) = assay: LTEA_HepaRG_TIMP1: Life Technologies and Expression Analysis (LTEA) Assay for TIMP1 using HepaRG (AID 2283534; active means hit-call score of the fitted dose curve at least 0.9, where 1 is the maximum; inactive means score below 0.9;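 further: TaqMan qRT-PCR signal normalized to ACTB GAPDH and POLR2A housekeeping genes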); details: mRNA level, 48 h; actives raise or lower the signal
Procedure, shortened: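 TIMP1 induction or repression in HepaRG cells after 48 h chemical exposure (eight concentrations, highest 100 uM), assessed by normalized qRT-PCR with bidirectional fitting to DMSO controls.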

[4] = read-out: Tumor necrosis factor receptor 1 (TNFRSF1A), TNFRSF1A (gene 7132); assay: LTEA_HepaRG_TNFRSF1A: Life Technologies and Expression Analysis (LTEA) Assay for Tumor necrosis factor receptor 1 (TNFRSF1A) using HepaRG (AID 2283535; active means hit-call score of the fitted dose curve at least 0.9, where 1 is the maximum; inactive means score below 0.9); details: mRNA level, 48 h; actives raise or lower the signal
Procedure, shortened: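 Assay uses 48 h chemical treatment of differentiated HepaRG monolayers, tested in duplicate at eight concentrations from 100 uM downward in 0.5% DMSO. mRNA is normalized to ACTB, GAPDH and POLR2A, with induction or suppression fitted relative to vehicle.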

[5] = read-out: Thyroid Hormone Responsive (THRSP), THRSP (gene 7069); assay: LTEA_HepaRG_THRSP: Life Technologies and Expression Analysis (LTEA) Assay for Thyroid Hormone Responsive (THRSP) using HepaRG (AID 2283536; active means hit-call score of the fitted dose curve at least 0.9, where 1 is the maximum; inactive means score below 0.9); details: mRNA level, 48 h; actives raise or lower the signal
Procedure, shortened: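 mRNA induction or loss relative to 0.5% DMSO vehicle was fitted bidirectionally across an eight-point curve whose highest exposure was 100 uM. Human HepaRG liver cells received chemicals in duplicate over 48 h before RNA extraction.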

[6] = read-out: Cellular tumor antigen p53 (Homo sapiens) (UniProt P04637); assay: LTEA_HepaRG_TP53: Life Technologies and Expression Analysis (LTEA) Assay for Tumor Protein P53 (TP53) using HepaRG (AID 2283537; active means hit-call score of the fitted dose curve at least 0.9, where 1 is the maximum; inactive means score below 0.9); details: mRNA level, 48 h; actives raise or lower the signal
Procedure, shortened: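 Differentiated HepaRG cells in serum-free induction medium exposed 48 h in duplicate to 8 half-log concentrations, top 100 uM, 0.5% DMSO. TP53 mRNA by TaqMan qRT-PCR (Fluidigm), normalized to ACTB, GAPDH, POLR2A; fitted bidirectionally versus DMSO.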

[7] = read-out: UDP glucuronosyltransferase (UGT1A1), UGT1A1 (gene 54658); assay: LTEA_HepaRG_UGT1A1: Life Technologies and Expression Analysis (LTEA) Assay for UDP glucuronosyltransferase (UGT1A1) using HepaRG (AID 2283538; active means hit-call score of the fitted dose curve at least 0.9, where 1 is the maximum; inactive means score below 0.9); details: mRNA level, 48 h; actives raise or lower the signal
Procedure, shortened: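 Differentiated human HepaRG cells in serum-free induction medium were exposed in duplicate for 48 h to eight half-log concentrations up to 100 uM in 0.5% DMSO. UGT1A1 mRNA was quantified by TaqMan qRT-PCR, normalized to ACTB, GAPDH and POLR2A, and fitted bidirectionally against DMSO.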

[8] = read-out: UDP glucuronosyltransferase (UGT1A6), UGT1A6 (gene 54578); assay: LTEA_HepaRG_UGT1A6: Life Technologies and Expression Analysis (LTEA) Assay for UDP glucuronosyltransferase (UGT1A6) using HepaRG (AID 2283539; active means hit-call score of the fitted dose curve at least 0.9, where 1 is the maximum; inactive means score below 0.9); details: mRNA level, 48 h; actives raise or lower the signal
Procedure, shortened: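 Measures mRNA change in HepaRG hepatic cells exposed 48 h to chemicals (eight-point, maximum 100 uM, 0.5% DMSO vehicle) in serum-free induction medium. Expression normalized to endogenous controls; DMSO served as negative control and baseline.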

[9] = read-out: X-box binding protein 1 (XBP1), XBP1 (gene 7494); assay: LTEA_HepaRG_XBP1: Life Technologies and Expression Analysis (LTEA) Assay for X-box binding protein 1 (XBP1) using HepaRG (AID 2283540; active means hit-call score of the fitted dose curve at least 0.9, where 1 is the maximum; inactive means score below 0.9); details: mRNA level, 48 h; actives raise or lower the signal
Procedure, shortened: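 Eight concentrations (half-log, highest 100 uM, 0.5% DMSO) tested in duplicate on HepaRG cells over 48 h in serum-free induction medium; qRT-PCR of XBP1 normalised to ACTB, GAPDH, POLR2A.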

[10] = LTEA_HepaRG_LDH_cytotoxicity: Cytotoxicity Assessment in the Life Technologies and Expression Analysis (LTEA) Assay (AID 2283563);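 on AC50: LDH activity released into spent culture medium as a marker of cell death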
Procedure, shortened: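 Spent-medium LDH after 48 h chemical exposure of HepaRG cells in serum-free induction medium; eight concentrations, half-log dilutions from 100 uM, duplicate wells, fitted upward relative to 0.5% DMSO.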

[11] = ATG_XTT_Cytotoxicity: Cytotoxicity Assessment in the Attagene TRANS-FACTORIAL HepG2 Assay (AID 2283584);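 on AC50: XTT signal for cell number as viability in transfected HepG2 cells; cells exposed to compound for 24 h before reading; active means loss of viability signal versus DMSO baseline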
Procedure, shortened: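 24 h chemical exposure of reporter-transfected HepG2; XTT signal loss vs DMSO indicates cytotoxicity.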

[12] = TOX21_p53_BLA_p2_viability: Viability Assessment in the Tox21 HCT-116 p53 Agonism Beta-lactamase Assay, Phase 2 (AID 2283591);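 further: compound exposure lasted 16 h at 37 °C; actives lower the ATP signal meaning cytotoxicity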
Procedure, shortened: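 Cytotoxicity readout: CellTiter-Glo ATP luminescence, 30 min at room temperature, after the beta-lactamase read. Cells were HCT116 exposed 16 h at 37C to compounds pin-transferred at 217-fold dilution from DMSO stocks.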

[13] = biological target: Cellular tumor antigen p53 (Homo sapiens) (UniProt P04637); assay: TOX21_p53_BLA_p2_ratio: Tox21 HCT-116 p53 Agonism Beta-lactamase Assay, Ratio, Phase 2 (AID 2283592)
Procedure, shortened: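 Human colon HCT116 cells with an inducible p53 beta-lactamase reporter are exposed to test chemicals for 16 h at 37C. Reporter induction is read as the 460/530 nm emission ratio after CCF4-AM loading, normalized to DMSO.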

[14] = TOX21_p53_BLA_p3_viability: Viability Assessment in the Tox21 HCT-116 p53 Agonism Beta-lactamase Assay, Phase 3 (AID 2283593);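 further: cells exposed to compound for 16 h before reading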
Procedure, shortened: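 Cellular ATP was quantified by CellTiter-Glo luminescence, read after 30 min at room temperature. Beforehand, HCT116 cells (4000/well) received compound 5 h post-seeding, 217-fold diluted from DMSO, then incubated 16 h at 37C.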

[15] = biological target: Cellular tumor antigen p53 (Homo sapiens) (UniProt P04637); assay: TOX21_p53_BLA_p3_ratio: Tox21 HCT-116 p53 Agonism Beta-lactamase Assay, Ratio, Phase 3 (AID 2283596)
Procedure, shortened: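 HCT116 p53-bla cells (4000/well) given compound in DMSO (217-fold dilution) after 5 h, incubated 16 h at 37C. CCF4-AM substrate 2 h at room temperature; 460/530 nm emission ratio, gain fitted against DMSO.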

[16] = TOX21_p53_BLA_p4_viability: Viability Assessment in the Tox21 HCT-116 p53 Agonism Beta-lactamase Assay, Phase 4 (AID 2283597);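 further: hits lower the luminescence signal meaning cytotoxicity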
Procedure, shortened: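 Luminescent ATP readout (CellTiter-Glo, 30 min, room temperature) in the same wells as the p53 bla ratio. HCT116 cells were treated for 16 h at 37C with DMSO-dissolved compounds.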

[17] = biological target: Cellular tumor antigen p53 (Homo sapiens) (UniProt P04637); assay: TOX21_p53_BLA_p5_ratio: Tox21 HCT-116 p53 Agonism Beta-lactamase Assay, Ratio, Phase 5 (AID 2283599)
Procedure, shortened: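 Beta-lactamase reporter ratio (blue 460 nm over green 530 nm, 405 nm excitation) after 2 h CCF4-AM loading, in HCT-116 cells exposed 16 h at 37 C to compounds pinned at 217-fold dilution. Increases relative to DMSO baseline scored.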

[18] = TOX21_p53_BLA_p5_viability: Viability Assessment in the Tox21 HCT-116 p53 Agonism Beta-lactamase Assay, Phase 5 (AID 2283600)
Procedure, shortened: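 Seeded cells (4000/well) settle 5 h before compound addition. Plates then incubate 16 h at 37C, receive FRET substrate for 2 h, and finally CellTiter-Glo, with luminescence measured after a 30 min room-temperature incubation.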

[19] = biological target: Cellular tumor antigen p53 (Homo sapiens) (UniProt P04637); assay: TOX21_p53_BLA_p4_ratio: Tox21 HCT-116 p53 Agonism Beta-lactamase Assay, Ratio, Phase 4 (AID 2283601)
Procedure, shortened: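 Signal is the blue/green (460nm/530nm) ratio of cleaved versus uncleaved CCF4-AM substrate, read after 2 h substrate loading. Cells were HCT116 carrying the p53-responsive beta-lactamase reporter, dosed 16 h at 37C, 5% CO2; CellTiter-Glo measured in parallel.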

Measured: AC50

Cellular tumor antigen p53 (Homo sapiens), sequence (P04637 whole entry, looked up): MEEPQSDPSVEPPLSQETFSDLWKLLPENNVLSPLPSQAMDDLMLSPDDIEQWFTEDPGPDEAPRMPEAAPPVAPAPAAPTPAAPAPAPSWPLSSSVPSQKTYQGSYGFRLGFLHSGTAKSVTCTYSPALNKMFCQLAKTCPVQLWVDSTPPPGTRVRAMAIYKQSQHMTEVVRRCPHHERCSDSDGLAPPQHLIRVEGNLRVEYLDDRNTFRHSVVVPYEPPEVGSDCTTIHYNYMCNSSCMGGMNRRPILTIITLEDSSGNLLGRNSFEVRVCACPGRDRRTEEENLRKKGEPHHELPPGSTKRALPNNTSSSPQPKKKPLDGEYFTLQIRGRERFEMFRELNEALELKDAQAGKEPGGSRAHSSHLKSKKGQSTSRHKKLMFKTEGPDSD

CCCCC(CC)COC(=O)CC(C(=O)OCC(CC)CCCC)S(=O)(=O)O (stereo unspecified)
active: [1] 80.2 µM | [2] 50 µM | [3] 77.6 µM | [4] 93.5 µM | [6] 50 µM | [7] 13.3 µM | [8] 79.9 µM | [10] 75.3 µM | [11] 43.8 µM | [12] 59.8 µM [middle of 4 runs] | [13] 77.1 µM and 82.5 µM | [14] 71.8 µM and 65 µM and 42 µM | [15] 85.9 µM and 83.5 µM | [16] 50.1 µM [middle of 4 runs] | [17] 79.2 µM [middle of 4 runs] | [18] 62.1 µM [middle of 4 runs] | [19] 79.2 µM [middle of 4 runs]
inactive: TIMP1, TIMP1 (gene 7076) | [5] | [9] | [13] | [14] | [15]

CCCc1cc(=O)[nH]c(=S)[nH]1
not listed: [11]
inactive: all other assays above

Cc1ccc(C(C)C)c(O)c1
inactive: [1] | [2] | [3] | TIMP1, TIMP1 (gene 7076) | [4] | [5] | [6] | [7] | [8] | [9] | [10] | [11] | [13] | [14] | [15] | [16] | [17] | [18] | [19]
active: [12] 66 µM | [16] 60.5 µM | [17] 73.2 µM | [19] 86.6 µM

COc1ccc2c(c1)c(CC(=O)O)c(C)n2C(=O)c1ccc(Cl)cc1
not listed: [6]
inactive: all other assays above

NC(=O)Cn1c(=O)cc(CCN2CCN(c3nccc4sccc34)CC2)c2ccc(F)cc21
inactive: [1] | [2] | TIMP1, TIMP1 (gene 7076) | [4] | [10] | [13] | [14] | [16]
active: [3] 39.1 µM | [5] 50 µM | [6] 50 µM | [7] 12.6 µM | [8] 34.6 µM | [9] 77 µM

COCCOCCOC
active: [2] 1.21 µM | [6] 0.59 µM | [7] 3.2 µM | [9] 1.16 µM
not listed: [14] | [16]
inactive: all other assays above

Nc1nc(N)c2nc(CNc3ccc(C(=O)N[C@@H](CCC(=O)O)C(=O)O)cc3)cnc2n1
inactive: [2] | [3] | TIMP1, TIMP1 (gene 7076) | [4] | [5] | [6] | [7] | [8] | [9] | [11] | [12] | [13] | [15] | [16] | [17] | [19]
active: [1] 0.0974 µM | [12] 0.0118 µM | [13] 30.8 nM | [14] 38.1 nM | [15] 68.8 nM | [16] 0.0491 µM | [17] 0.158 µM | [18] 64.9 nM | [19] 0.0582 µM

O=C(O)CCCCC(=O)O
inactive: all assays above

CCCCCCOCCO
not listed: [11] | [14] | [16]
inactive: all other assays above

CC(CO)OC(C)CO (stereo unspecified) (tested in a mixture with another compound)
not listed: [12] | [13] | [14] | [15] | [16] | [17] | [18] | [19]
inactive: all other assays above

COC(=O)c1ccc(O)cc1
inactive: all assays above

C=CCOC(=O)c1ccccc1C(=O)OCC=C
not listed: [14] | [16]
inactive: all other assays above

CC(=O)C(C)=CC1C(C)=CCCC1(C)C (stereo unspecified)
not listed: [6] | [19]
inactive: all other assays above
